Compound activity: PubChem BioAssay, National Center for Advancing Translational Sciences (NCATS)
Tb PFK block – inhibitors of T. brucei phosphofructokinase | O15648 | T. brucei PFK, ADP-Glo luminescence | Potency, µM (titrated, usually from 57.5 µM), actives largely listed as inhibitors | 330,000 compounds, 0.17% hits | AID 485367; further: nearly all actives have a fitted effect of over 60% in size
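Compounds were pin-transferred as a titration series up to 57 uM into substrate buffer (0.5 mM F6P, 0.1 mM ATP, pH 8.0), then 1.25 nM PFK was added and reactions ran 45 min before ADP-Glo detection.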
S-ASM inh – blocks human secretory acid sphingomyelinase; Potency, µM (titrated, usually from 57.5 µM), actives largely listed as inhibitors; placental ASM, HMU-PC fluorogenic substrate, 60 min; P17405; AID 504937; 340,000 compounds, 0.006% hits
Target sequence (P17405 47-631 limits assumed): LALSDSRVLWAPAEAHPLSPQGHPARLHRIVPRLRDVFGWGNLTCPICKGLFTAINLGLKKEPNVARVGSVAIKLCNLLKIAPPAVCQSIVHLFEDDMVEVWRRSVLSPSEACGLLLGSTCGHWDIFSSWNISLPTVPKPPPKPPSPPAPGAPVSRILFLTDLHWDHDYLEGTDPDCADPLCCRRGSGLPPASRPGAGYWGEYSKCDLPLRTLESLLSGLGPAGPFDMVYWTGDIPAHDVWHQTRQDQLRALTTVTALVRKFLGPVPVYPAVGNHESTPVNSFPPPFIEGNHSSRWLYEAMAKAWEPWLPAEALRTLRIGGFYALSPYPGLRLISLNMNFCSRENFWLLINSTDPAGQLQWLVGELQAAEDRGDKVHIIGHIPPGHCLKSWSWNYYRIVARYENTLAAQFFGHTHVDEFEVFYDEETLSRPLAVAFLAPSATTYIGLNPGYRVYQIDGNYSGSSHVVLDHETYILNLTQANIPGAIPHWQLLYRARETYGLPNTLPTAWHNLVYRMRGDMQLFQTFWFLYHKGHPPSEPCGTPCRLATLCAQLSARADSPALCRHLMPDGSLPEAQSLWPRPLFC
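Fluorescence read-out (Ex 386 nm, Em 447 nm) after stopping the reaction at pH 10. Enzyme: ASM from human placenta; substrate HMU-PC0, 9 uM final; 60 min, 37 °C. Compound preincubation 10 min, ambient temperature.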
ERG Ets-DNA blk – inhibitors of human ERG Ets domain-DNA interaction | 370,000 compounds, 0.028% hits | Potency, µM (highest dose often 76.9 µM), actives largely listed as inhibitors | fluorescence polarization, His-ERG Ets domain / labelled DNA | P11308; active means well fitted inhibition curve with a large enough effect in the polarisation, with a control signal flat; inconclusive means small, poorly fitted or top-dose-only effect, or effect the other way, or a change in a side signal; inactive means no such curve, though single readings can be large or run the other way; the % refers to the polarisation;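 further: polarization taken with two DNA probes labelled with fluorescein and Texas red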
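His-tagged ERG Ets domain (1 uM in the protein solution; 300mM KCl, 50mM Tris-HCl, 1mM EDTA, 1mM DTT, pH 7.5) received compound, then a probe mix of 5 nM fluorescein-DNA and 100nM Texas-615-DNA. Fluorescence polarization was read for both dyes.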
AT treatment – candidate therapy for ataxia-telangiectasia; 320,000 compounds, 0.19% hits; F2112 A-T fibroblasts, KAP-1 phosphorylation AlphaLISA; neocarzinostatin DNA damage 30 min before lysis; AID 485349; Potency, µM (titrated, usually from 57.5 µM), most hits filed as activators; further: nearly all actives have a fitted effect of over 45% in size
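ATM-like activity read as KAP-1 phosphorylation via AlphaLISA donor/acceptor antibody pairs after lysis and 6 hr at 25C. Cells were ATM-null patient fibroblasts (F2112, hTERT), dosed 60 min, then exposed to the DSB inducer NCS for 30 min.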
p53 reactivation – restores transcriptional activity of mutant p53; AID 504706; 320,000 compounds, 0.063% hits; Potency, µM (highest dose often 92.2 µM), usual class: activators; H1299 p53-A138V BP100-luciferase reporter, luminescence, 24 h; further: nearly all actives have a fitted effect of over 45% in size
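p53-null H1299 cells stably carrying temperature-sensitive p53-A138V and a BP100-luciferase reporter were pinned with compounds (4-point, 1:5 series) and held 24 hrs at 37 deg C. Luminescence was read 10 min after detection reagent.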
GCN5L2 inh – blocks human GCN5L2 histone acetyltransferase; GCN5L2 HAT assay, ThioGlo1 CoA-SH fluorescence; Potency, µM (titrated, usually from 58.9 µM), most hits filed as inhibitors; 390,000 compounds, 0.21% hits; Q92830
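Preincubate 20nM GCN5L2 with compound 15 min, RT → add 50uM ThioGlo1 + 75uM H3(1-25) + 70uM acetyl-CoA → read fluorescence 0 and 20 min. Primary qHTS; fluorescent artifacts likely.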
Of the large screens only hits and unclear results are named; the others gave an inactive call. An excerpt weighted towards active compounds, which were near 0.55% of everything screened. Unless noted, the call rests on the fitted dose curve; in most records, active means well fitted curve in the direction sought with a large enough effect; inconclusive means small, poorly fitted or top-dose-only effect, or another doubt; inactive means no such curve, though single readings can be large; an effect the other way counts as inactive or inconclusive.

OC1(CC#CCN2CCCCC2)c2ccccc2-c2ccccc21	AT treatment 3.5µM
O=C[C@@H]1CCCN1C(=O)[C@@H]1CCCN1C(=O)OCc1ccccc1	none (no result: Tb PFK block, S-ASM inh, ERG Ets-DNA blk, AT treatment, p53 reactivation)
COC(=O)C1CCN(C(=O)c2oc3c(Cl)cc(C)cc3c2C)CC1	p53 reactivation 16µM
CNC(=S)NNC(=O)c1cccn(Cc2ccc(Cl)cc2Cl)c1=O	GCN5L2 inh 0.56µM (no result: S-ASM inh, ERG Ets-DNA blk)
O=C(O)c1cnn2c(C(F)(F)F)cc(-c3ccco3)nc12	none
Cc1ccccc1/C=N/Nc1nc2ccccc2[nH]1	none
Cc1c(NC(=O)C23CC4CC(CC(C)(C4)C2)C3)c(=O)n(-c2ccccc2)n1C	GCN5L2 inh 20µM
CN(Cc1ccco1)c1cc(-c2cccc(NS(C)(=O)=O)c2)ncn1	none (no result: Tb PFK block, S-ASM inh, ERG Ets-DNA blk, AT treatment, p53 reactivation)
Cc1ccc(CNC(=O)C2CCN(S(=O)(=O)c3ccc4c(c3)oc(=O)n4C)CC2)cc1	none (no result: Tb PFK block, S-ASM inh, AT treatment, p53 reactivation)
c1ccc2c(c1)OCCc1c-2[nH]c2ccccc12	none
CC(C)(C)CC(C)(C)NC(=S)Nc1ccc(S(=O)(=O)N2CCOCC2)cc1	none
CCNC(=O)[C@@H]1CCCN1C(=O)[C@H](CCCN=C(N)N)NC(=O)[C@H](CC(C)C)NC(=O)[C@@H](Cc1c[nH]c2ccccc12)NC(=O)[C@H](Cc1ccc(O)cc1)NC(=O)[C@H](CO)NC(=O)[C@H](Cc1c[nH]c2ccccc12)NC(=O)[C@H](Cc1cnc[nH]1)NC(=O)[C@@H]1CCC(=O)N1	none (no result: Tb PFK block, S-ASM inh, ERG Ets-DNA blk, AT treatment, p53 reactivation)
CCN1C(=O)c2cccc3c(N)ccc(c23)C1=O	AT treatment 40µM
COc1cccc(CN2C(=O)c3ccccc3S2(=O)=O)c1	none
Cc1ccn2c(Nc3ccc4c(c3)OCO4)c(-c3ccccn3)nc2c1	ERG Ets-DNA blk inconclusive, p53 reactivation 20µM
Cc1nn(C)c(C)c1N1C(=O)c2cccc3c(N)ccc(c23)C1=O	ERG Ets-DNA blk 35µM
CC[C@H](C)[C@H](NC(=O)[C@H](Cc1ccc(O)cc1)NC(=O)[C@H](CCCNC(=N)N)NC(=O)[C@H](CCCNC(=N)N)NC(=O)[C@H](CC(C)C)NC(=O)[C@H](CC(=O)O)NC(=O)[C@H](C)NC(=O)[C@H](C)NC(=O)[C@H](Cc1ccc(O)cc1)NC(=O)[C@H](CCC(N)=O)NC(=O)[C@H](C)NC(=O)[C@H](CCSC)NC(=O)[C@H](CCC(N)=O)NC(=O)[C@H](CCC(=O)O)NC(=O)[C@@H]1CCCN1C(=O)[C@@H](NC(=O)[C@H](C)NC(=O)[C@H](CC(N)=O)NC(=O)[C@H](CC(=O)O)NC(=O)CNC(=O)[C@@H]1CCCN1C(=O)[C@H](Cc1ccc(O)cc1)NC(=O)[C@@H](NC(=O)[C@@H]1CCCN1C(=O)[C@H](CCC(=O)O)NC(=O)[C@H](CC(C)C)NC(=O)[C@@H]1CCCN1C(=O)[C@H](C)N)C(C)C)[C@@H](C)O)C(=O)N[C@@H](CC(N)=O)C(=O)N[C@@H](CCSC)C(=O)N[C@@H](CC(C)C)C(=O)N[C@H](C(=O)N[C@@H](CCCNC(=N)N)C(=O)N1CCC[C@H]1C(=O)N[C@@H](CCCNC(=N)N)C(=O)N[C@@H](Cc1ccc(O)cc1)C(N)=O)[C@@H](C)O	none (no result: Tb PFK block, S-ASM inh, ERG Ets-DNA blk, AT treatment, p53 reactivation)
COc1ccc(-c2sc3ccc(OC)cc3c2C#CCCO)cc1	AT treatment inconclusive (no result: p53 reactivation)
Cc1ccc(-n2c(-c3ccccc3)c[nH]c2=S)cc1	none
COC(=O)/C(=C\C(=O)c1ccccc1)Nc1cccc(C(F)(F)F)c1	p53 reactivation 28µM
CNc1nc(-c2ccccc2Cl)nc2ccccc12	none (no result: Tb PFK block, S-ASM inh, ERG Ets-DNA blk, AT treatment, p53 reactivation)
COc1ccc(C(=O)C(CN2CCOCC2)c2ccccc2)cc1 (stereo unspecified)	none (no result: AT treatment)
Cc1c(C(=O)NCCc2ccc(Cl)cc2)sc2nc3n(c(=O)c12)CCCC3	GCN5L2 inh inconclusive (no result: Tb PFK block, S-ASM inh, AT treatment, p53 reactivation)
COc1ccc2sc(-c3ccc(SC)cc3)c(C#CCO)c2c1	none
Cc1c(NC(=O)c2cnn3c(C(F)(F)F)cc(-c4ccco4)nc23)c(=O)n(-c2ccccc2)n1C	AT treatment 15.8µM
O=C(CC1CC2CCC1C2)Nc1nc(-c2ccccn2)cs1 (stereo unspecified)	p53 reactivation inconclusive
